# About 83,000 compounds went through this panel and 20% of them were active in at least one assay; those are over-represented in the sample as a whole.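 Cells were grown in 96-well plates and exposed to the test compound at a single concentration for 48 hours; results are reported as percent growth, with values below 10 considered active.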 A number with no mark means an inactive call.
# Tested on: MDA-MB-468 breast
# Test: NCI-60 one-dose screen, 48 h (100 = growth as untreated, 0 = no growth, -100 = all killed)
# Conditions: 10 µM unless noted
row,Structure (SMILES),growth [%]
1,CC(=O)NNC(=S)N/C=C/c1c(C)ccc([N+](=O)[O-])c1[N+](=O)[O-],98.8
2,O=c1[nH]c(-c2ccccc2)nc(CN2CCCCC2)c1O,111
3,O=C(CC(=O)C(F)(F)C(F)(F)C(F)(F)F)c1cc2ccccc2o1,112
4,C=C(C)CCC(C)N1CCC(N2CCC(C(=O)NCCc3ccccc3)CC2)CC1 (centres undefined),48.4
